High-throughput results deposited in PubChem by National Center for Advancing Translational Sciences (NCATS).
Compounds with a hit are over-represented: about 7.9% of the library has one in this group of screens.
SW480 rereplic: DNA re-replication induction in SW480 cells; 340,000 compounds, 1.8% hits; Potency, µM (highest dose often 46.1 µM), for inactives: at the top dose re-replication activation, usual class: activators; SW480 DNA re-replication, Hoechst DNA content imaging, 48 h; further: % of control where 0% means no effect; nearly all actives have a fitted effect of over 55% in size
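SW480 cells exposed to compounds for 48 hr at 37 C, 5% CO2, then Hoechst-stained 40 min. Nuclear DNA content imaged by fluorescence scanning (405 nm excitation, 500-530 nm emission); re-replication scored as increased high-intensity nuclei.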
HT1080-NT tox: kills 2HG-producing HT-1080-NT fibrosarcoma cells | HT-1080-NT fibrosarcoma viability, CellTiter-Glo ATP luminescence, 48 h | Potency, µM (series often up to 46.1 µM), for inactives: top-dose activity, negative = less viability, actives largely listed as cytotoxic | 360,000 compounds, 1.6% hits | AID 686970;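 further: NT is the 2HG producing partner of a matched IDH1 knockdown line; 0% = DMSO-treated cells and -100% = media-only wells without cells; nearly all actives have a fitted effect of over 55% in size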
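Fibrosarcoma NT cells, 750 per well in 5% FBS RPMI, were exposed to compound for 48 hours. Viability: CellTiter-Glo luminescence.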
KB-V1 MDR tox: KB-V1 MDR subline cytotoxicity; Potency, µM (titrated, usually from 46.1 µM), most hits filed as cytotoxic; AID 1347076; 400,000 compounds, 3.4% hits; KB-V1 MDR cells viability, CellTiter-Glo, 72 h; further: on the % scale 0 is the no-effect control and ±100 the full control effect; nearly all actives have a fitted effect of over 60% in size
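Cytotoxicity toward P-gp-expressing KB-V1 cells was determined as loss of CellTiter-Glo luminescence after 72 h at 37 degrees C. Compounds were tested in quantitative HTS format across a concentration range, with curves fitted to normalized data.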
MCF10A rereplic: DNA re-replication induction in MCF 10a cells; Potency, µM (top dose mostly 46.1 µM), for the others: top-dose activity, positive = re-replication, hits mostly activators; 350,000 compounds, 2.9% hits; MCF 10A DNA re-replication, Hoechst nuclear intensity, 48 h; further: % of control where 0% means no effect; nearly all actives have a fitted effect of over 50% in size
KB-3-1 cytotox: KB-3-1 parental cell cytotoxicity. KB-3-1 viability, CellTiter-Glo ATP luminescence, 72 h. Potency, µM (top dose mostly 46.1 µM), most hits filed as cytotoxic. 400,000 compounds, 1.4% hits; further: on the % scale 0 is the no-effect control and ±100 the full control effect; nearly all actives have a fitted effect of over 60% in size
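Here the drug-naive KB-3-1 line serves as comparator for MDR sub-line selectivity; cells received compound titrations, 72 h at 37 °C, then CellTiter-Glo readout.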
HT1080 IDH1KD tx: kills HT-1080 cells with IDH1 knockdown; HT-1080 IDH1 knockdown viability, ATP luminescence, 48 h; 360,000 compounds, 2% hits; Potency, µM (doses to about 46.1 µM), inactives show top-dose activity, negative = toxicity, usual class: cytotoxic; AID 686971;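 further: 0% = DMSO wells and -100% = cell-free medium wells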
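Using the IDH1-knockdown HT-1080 line run in the same batch and compound series as the NT line, viability after 48 h at 37 °C was determined by CellTiter-Glo luminescence and expressed as % activity.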
An asterisk follows results filed as active; i = inactive; ? = inconclusive; · = no result given; [ ] = remark or other dose. The call rests on the fitted dose curve; in most records, active means well fitted curve in the direction sought with a large enough effect; inconclusive means small, poorly fitted or top-dose-only effect, or another doubt; inactive means no such curve, though single readings can be large; an effect the other way counts as inactive or inconclusive. Potency means the concentration at half of the fitted maximal effect.

SMILES	SW480 rereplic	HT1080-NT tox	KB-V1 MDR tox	MCF10A rereplic	KB-3-1 cytotox	HT1080 IDH1KD tx
CCCn1nc(NC(=O)CC(C)C)c2cc3cccc(C)c3nc21	10.3µM*	0.4%	i	10.3µM*	i	0.7%
C(=N\NC(=Nc1ccccc1)c1ccccn1)/c1ccccn1	?	-10.5%	16.4µM*	?	?	-14.0%
CN(C)c1ccc(C(=O)C(O)c2ccccc2)cc1 (configuration not stated)	-1.4%	5.0%	i	1.4%	i	2.9%
CCCCn1c(N)c(N(CCC(C)C)C(=O)c2ccc([N+](=O)[O-])s2)c(=O)[nH]c1=O	?	-16.5%	i	23.1µM*	i	-14.3%
Cc1cccc(C(=O)N/C(=C\c2ccco2)C(=O)N2CCCC2)c1	-2.9%	5.5%	i	-7.4%	i	4.7%
Cc1cc(C)c(C)c(S(=O)(=O)NCC(=O)NCC2CCCCC2)c1C	4.9%	-2.8%	i	-12.7%	?	-1.2%
COc1ccccc1-c1c(C(F)(F)F)oc2cc(OS(C)(=O)=O)ccc2c1=O	-4.5%	-0.3%	20.6µM*	1.5%	?	-11.0%
CCOc1ccc(NC(=O)CCC(=O)NNC(=O)Nc2cccc(Cl)c2)cc1	?	-3.6%	?	0.184µM*	i	1.2%
CC(C(=O)Nc1ccc(C#N)cc1)N(C)CC(=O)Nc1ccccc1Br (configuration not stated)	-3.6%	?	i	10.9%	i	23.1µM*
Nc1ccc2nc(SCc3ccccc3F)sc2c1	4.7%	-18.0%	i	20.6µM*	i	-11.1%
O=C(NCC(=O)N1CCN(C(=O)c2ccco2)CC1)c1ccc(Br)cc1	3.5%	-1.2%	i	4.0%	i	-4.4%
COc1ccccc1NS(=O)(=O)c1cc(NC(=O)c2ccccc2)ccc1N1CCCC1	·	·	i	·	i	·
COc1ccc(-c2[nH]nc3nc(N4CCN(C(=O)c5ccoc5)CC4)cc(C(F)(F)F)c23)cc1	·	?	6.51µM*	·	?	?
CCCc1nc2ccccc2c(C(=O)OCC(=O)Nc2ccc(S(=O)(=O)N3CCOCC3)cc2)c1CC	20.6µM*	?	3.26µM*	?	?	10µM*
Nc1c(Cl)ncnc1Nc1ccc(C(=O)O)cc1	-4.0%	-4.2%	?	-8.7%	i	2.0%
COc1cc(F)ccc1-c1cc(C(=O)NCc2ccc(C(F)(F)F)cc2)[nH]n1	·	-18.8%	i	·	i	-27.3%
O=C(CSc1n[nH]c(-c2ccncc2)n1)Nc1ccc(Cl)c(Cl)c1	-2.9%	-14.5%	i	19.0%	i	-9.5%
COc1cc(CNC2CCCCCCC2)ccc1OCC(N)=O	?	-1.7%	i	18.8%	i	-1.8%
CC(=O)N/C(=C\c1ccccc1)C(=O)OCC(=O)N(C)C1CCS(=O)(=O)C1 (configuration not stated)	1.3%	-5.2%	·	11.8%	·	12.3%
Cc1nccc(-c2cccc(N/N=C(\C#N)C(=O)c3ccccc3)c2)n1	?	?	?	12.5%	?	?
CCCCNC(=O)c1ccc2c(=O)n(Cc3ccc(OC)cc3)c(=O)[nH]c2c1	·	·	i	·	i	·
Cc1cc(=O)[nH]c(N=N/C(=N/Nc2ccccc2C)c2ccccc2)n1	5.17µM*	?	i	19.4%	4.61µM*	?
CC(C)(C)OC(=O)N1CCC(NC(=O)c2[nH]cnc2C(=O)Nc2ccccc2F)CC1	·	6.1%	i	·	i	5.9%
O=C(CSc1nc2ccccc2nc1Cc1ccc(Cl)cc1)N1CCc2ccccc21	·	·	?	·	i	·
COc1ccccc1OCc1ccc(C(=O)N2N=C(C(F)F)CC2(O)C(F)F)o1 (configuration not stated)	10.4%	4.9%	16.4µM*	?	i	7.2%
SMILES	SW480 rereplic	HT1080-NT tox	KB-V1 MDR tox	MCF10A rereplic	KB-3-1 cytotox	HT1080 IDH1KD tx
N#Cc1ccc(OCC(O)CN2CCC(C(O)(c3ccccc3)c3ccccc3)CC2)cc1 (configuration not stated)	?	-8.1%	i	?	i	?
C=CCNc1nc(N2CCCCC2)c(C#N)c2c1CN(Cc1ccccc1)CC2	?	?	i	16.4µM*	?	?
COCCn1c(SCc2cccc([N+](=O)[O-])c2)nc2ccccc2c1=O	-7.3%	-27.0%	11.6µM*	9.2%	i	?
CC1(C)C(=O)Nc2ccccc2N1C(=O)Cn1ncc(Cl)c(Cl)c1=O	9.2µM*	-10.2%	i	?	?	-25.2%
COc1c(O[C@H]2O[C@@H](CO)[C@@H](O)[C@@H](O)[C@@H]2O)cc2c(c1OC)-c1ccc(SC)c(=O)cc1[C@H](NC(C)=O)CC2	0.4%[20.6 µM]	·	·	-0.4%[20.6 µM]	·	·
COc1ccc(/C(C)=N/NC(=O)c2nnn(-c3nonc3N)c2CN(C)c2ccccc2)cc1	-9.0%	-4.1%	i	3.7%	i	-7.3%
COc1ccccc1Nc1nc(N)nc(CCl)n1	11.6µM*	23.1µM*	?	?	i	11.6µM*
FC(F)(F)c1nc(N2CCCC2)ncc1-c1nnnn1-c1ccccc1	10.4%	28.6%	2.91µM*	16.1%	?	-29.3%
Cc1ccc2c(c1)c(C)cc[n+]2Cc1ccccc1	0.9%	0.9%	i	1.3%	8.2µM*	?
CC(C)(CNC(=O)c1cccc(F)c1)CNC(=O)c1cccc(F)c1	11.4%	-7.1%	?	-0.5%	i	10.8%
O=C(c1cccs1)N(Cc1ccco1)c1ccc(O)cc1	·	·	i	·	i	·
O=C(/C=C/c1ccc2c(c1)OCO2)c1ccccn1	10.7%	25.9µM*	i	14.4%	?	?
CNCC(=O)c1c[nH]c2ccccc12	·	·	i	·	i	·
Cc1cc[n+](CC(=O)c2ccc(F)cc2)c2ccccc12	·	·	i	·	i	·
S=C(Nc1cc(Cl)cc(Cl)c1)NC1CCN(Cc2ccccc2)CC1	?	16.4µM*	?	?	?	?
O=C(Nc1ncc(S(=O)(=O)c2ccc([N+](=O)[O-])cc2)s1)c1ccc2ccccc2c1	1.0%	-17.2%	i	?	i	-23.5%
O=c1c(Cl)c(Cl)cnn1Cc1nnc(-c2ccc(Cl)cc2)o1	3.66µM*	16.4µM*	i	5.8µM*	?	8.2µM*
OCCNCc1cc(Br)ccc1OCc1ccc(Cl)cc1Cl	?	23.1µM*	14.6µM*	?	?	?
O=C(C[C@@H]1C/C=C\CCC(=O)OC[C@H](Cc2ccccc2)NC1=O)N[C@@H](CO)Cc1ccccc1	?	17.5%	i	6.4%	i	9.3%
